# Assay results from publication PMC3218832.
# Assays:
# Test in all cases: protein binding microarray; high values mean tight binding
# Conditions in all cases: dsDNA, one strand shown
# RELARELA (p65 homodimer) = RELARELA (p65 homodimer) (Homo sapiens, UniProt Q04206 1-307)
# p50p50 homodimer = p50p50 homodimer (Homo sapiens, UniProt P19838 7-356)
# p52p52 homodimer = target: T1, p52p52 homodimer (Homo sapiens, UniProt Q00653 4-332)
# T1 sequence: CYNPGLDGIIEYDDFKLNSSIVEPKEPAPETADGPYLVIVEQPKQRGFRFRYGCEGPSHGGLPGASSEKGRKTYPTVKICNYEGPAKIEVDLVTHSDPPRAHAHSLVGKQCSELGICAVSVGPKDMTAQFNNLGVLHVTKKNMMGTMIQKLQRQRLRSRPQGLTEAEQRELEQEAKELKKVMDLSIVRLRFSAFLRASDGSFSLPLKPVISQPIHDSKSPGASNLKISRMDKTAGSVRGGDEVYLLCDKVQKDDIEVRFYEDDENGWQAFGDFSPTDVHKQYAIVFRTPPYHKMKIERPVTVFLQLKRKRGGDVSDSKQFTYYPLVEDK
# [1] = target: RELA (p65) subunit of heterodimer;p50 subunit (Homo sapiens;Homo sapiens, UniProt Q04206;P19838 1-307;7-356)
# [2] = target: RELA (p65) subunit of heterodimer;p52 subunit (Homo sapiens;Homo sapiens, UniProt Q04206;Q00653 1-307;4-332)
# RELB subunit;p50 subunit = RELB subunit;p50 subunit (Homo sapiens;Homo sapiens, UniProt Q01201;P19838 120-401;7-356)
# RELB subunit;p52 subunit = target: T2, RELB subunit;p52 subunit (Homo sapiens;Homo sapiens, UniProt Q01201;Q00653 120-401;4-332)
# T2 sequence 1: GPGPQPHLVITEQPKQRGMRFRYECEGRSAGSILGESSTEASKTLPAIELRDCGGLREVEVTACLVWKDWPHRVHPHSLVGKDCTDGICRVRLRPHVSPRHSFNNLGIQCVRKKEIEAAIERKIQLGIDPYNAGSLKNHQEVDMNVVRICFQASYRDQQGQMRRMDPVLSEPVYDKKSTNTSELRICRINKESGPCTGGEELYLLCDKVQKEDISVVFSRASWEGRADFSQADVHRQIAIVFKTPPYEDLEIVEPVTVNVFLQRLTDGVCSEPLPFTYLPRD
# T2 sequence 2: T1 sequence
# [3] = target: C-Rel subunit;p50 subunit (Homo sapiens;Homo sapiens, UniProt Q04864;P19838 1-285;7-356)
# [4] = target: T3, C-Rel subunit;p52 subunit (Homo sapiens;Homo sapiens, UniProt Q04864;Q00653 1-285;4-332)
# T3 sequence 1: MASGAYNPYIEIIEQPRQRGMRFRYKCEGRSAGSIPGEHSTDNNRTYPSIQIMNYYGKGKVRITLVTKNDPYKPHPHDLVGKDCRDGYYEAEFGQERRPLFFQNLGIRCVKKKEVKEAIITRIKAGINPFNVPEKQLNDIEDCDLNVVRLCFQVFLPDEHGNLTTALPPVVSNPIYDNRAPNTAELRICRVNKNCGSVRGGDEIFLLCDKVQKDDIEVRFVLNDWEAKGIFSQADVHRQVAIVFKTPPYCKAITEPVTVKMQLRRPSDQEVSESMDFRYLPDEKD
# T3 sequence 2: T1 sequence
# Sequence of RELARELA (p65 homodimer) (Q04206 1-307): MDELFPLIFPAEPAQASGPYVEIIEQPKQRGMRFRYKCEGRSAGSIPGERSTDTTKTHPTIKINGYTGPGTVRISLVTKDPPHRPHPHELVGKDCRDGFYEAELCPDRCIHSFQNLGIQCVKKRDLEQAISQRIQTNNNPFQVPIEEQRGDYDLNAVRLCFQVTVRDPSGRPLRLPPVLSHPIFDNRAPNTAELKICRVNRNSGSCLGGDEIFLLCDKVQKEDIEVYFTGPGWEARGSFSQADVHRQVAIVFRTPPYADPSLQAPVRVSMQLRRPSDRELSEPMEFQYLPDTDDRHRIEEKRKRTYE
# Sequence of RELA (p65) subunit of heterodimer;p50 subunit (Q04206 1-307, chain 1 of 2): as the sequence (Q04206 1-307) above
# Sequence of RELA (p65) subunit of heterodimer;p50 subunit (P19838 7-356, chain 2 of 2): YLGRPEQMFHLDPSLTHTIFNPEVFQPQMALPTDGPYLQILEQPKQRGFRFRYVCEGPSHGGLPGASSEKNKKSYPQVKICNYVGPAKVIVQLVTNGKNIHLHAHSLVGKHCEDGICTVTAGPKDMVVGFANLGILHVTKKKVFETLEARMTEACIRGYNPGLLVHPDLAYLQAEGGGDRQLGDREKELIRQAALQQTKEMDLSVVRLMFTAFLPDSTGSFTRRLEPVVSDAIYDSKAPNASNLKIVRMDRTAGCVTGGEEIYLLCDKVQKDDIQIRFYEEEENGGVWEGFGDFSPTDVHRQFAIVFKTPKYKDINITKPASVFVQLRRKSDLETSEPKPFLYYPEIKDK
# Sequence of p50p50 homodimer (P19838 7-356): as the sequence (P19838 7-356, chain 2 of 2) above
Sequence,binding signal (RELARELA (p65 homodimer)) [z-score],binding signal (p50p50 homodimer) [z-score],binding signal (p52p52 homodimer) [z-score],binding signal [1] [z-score],binding signal [2] [z-score],binding signal (RELB subunit;p50 subunit) [z-score],binding signal (RELB subunit;p52 subunit) [z-score],binding signal [3] [z-score],binding signal [4] [z-score]
CAAATAGCCCC,0.081,0.839,0.425,0.413,0.823,0.524,0.621,0.331,0.543
AAGGGCCCCCT,-0.998,0.884,0.332,0.446,0.569,0.703,1.14,0.138,0.261
AAGTGGGCCCT,-0.584,-0.904,-0.603,-0.886,-0.714,-0.762,-0.527,-1.25,-0.634
CAGGAGGTCCT,0.426,-1.52,-0.389,-0.781,-0.822,-0.523,-0.466,-0.953,-0.415
AAGGGTGCCCT,-1.07,-1.79,-0.569,-1.02,-0.718,-0.876,-0.74,-1.1,-0.646
GAATATCCCCC,0.817,1.35,1.71,1.94,1.64,1.97,1.9,1.33,1.58
GGAGGTACCCT,-0.125,0.0465,-0.0665,0.0938,0.0265,0.0938,-0.25,-0.0429,0.0544
GGAAGCACCCT,-0.312,0.509,0.257,0.415,0.261,-0.129,0.214,0.0298,0.224
CGGGGAATCCC,3.57,1.22,3.13,2.36,2.81,2.64,2.75,2.51,3.54
CAGGTTACCCC,0.269,0.178,0.0851,0.345,0.253,0.443,0.629,0.552,0.49
AAAGGAACCCC,-0.25,0.367,0.122,0.18,0.127,0.118,0.351,0.41,0.175
AAAAAGCCCCC,1.22,1.3,2.26,1.98,2.06,2.17,2.06,1.43,2.22
CGGGTCCTCCC,-0.107,-0.467,-0.154,-0.451,-0.038,-0.526,-0.335,-0.324,0.0736
GAAAAGTCCCT,1.43,1.36,2.5,2.07,1.79,2.67,2.22,1.59,2.16
AAATTGGCCCC,-0.344,0.122,-0.144,0.118,-0.121,0.375,0.258,0.04,-0.0339
GGATGACTCCC,-0.304,-0.794,-0.473,-0.49,-0.701,-0.618,-0.826,-0.932,-0.692
AAGGACGCCCT,-0.995,-2.2,-0.8,-0.915,-0.945,-1.1,-0.803,-1.23,-0.928
GAAGGCTCCCT,-0.795,-1.03,-0.473,-0.74,-0.784,-0.594,-0.67,-1.02,-0.773
GAGGTGGTCCT,-0.284,-0.198,-0.03,-0.746,-0.496,-0.46,-0.352,-1.08,-0.521
AGGTTTTCCCC,3.11,1.14,3.16,2.17,2.48,2.01,2.3,1.8,2.63

Sequence,binding signal (RELARELA (p65 homodimer)) [z-score],binding signal (p50p50 homodimer) [z-score],binding signal (p52p52 homodimer) [z-score],binding signal [1] [z-score],binding signal [2] [z-score],binding signal (RELB subunit;p50 subunit) [z-score],binding signal (RELB subunit;p52 subunit) [z-score],binding signal [3] [z-score],binding signal [4] [z-score]
GGGAACCCCCC,2.47,1.16,3.03,2.69,2.78,2.09,2.68,2.19,2.96
CGATTAGTCCT,-0.163,-1.16,-0.532,-0.961,-0.861,-1.12,-0.766,-1.1,-0.684
GAGAAAACCCT,0.625,0.495,0.559,0.373,0.499,0.0283,0.361,0.245,0.234
CAGTGAGTCCC,0.14,0.525,0.308,0.411,0.115,0.511,0.164,0.393,0
GGAGAACCCCC,0.892,1.01,1.75,1.88,1.77,1.42,1.59,1.21,1.74
CAGTGGTCCCC,-0.00968,0.538,0.29,0.247,0.212,0.612,0.412,0.329,0.0114
GAGGGATTCCT,0.218,0.321,0.87,0.254,0.589,0.159,0.491,0.376,0.538
AAGATAATCCT,-0.605,-1.55,-0.666,-1.04,-0.884,-1.14,-0.91,-1.26,-0.848
CAGTTACTCCT,-0.453,-1.22,-0.649,-0.763,-0.94,-0.976,-0.763,-1.08,-0.871
CGAGAAATCCC,1.4,0.819,0.839,0.872,0.718,0.773,0.543,0.883,0.451
GGATAAATCCC,0.859,0.48,0.567,0.64,0.582,0.489,0.482,0.867,0.396
CGAGTTGCCCC,0.677,0.0517,-0.0293,0.542,0.31,0.428,0.407,0.855,0.564
AAGGTGTCCCT,-0.0449,0.811,0.895,0.784,0.967,1.01,1.5,0.63,0.562
CGGGAACCCCC,2.26,0.986,2.98,2.47,2.46,1.67,2.34,2.01,2.86
AGGTGTCCCCC,0.286,1.17,0.966,1.2,1.19,1.21,1.46,1.14,1.02
GGATTAGCCCC,0.514,0.405,0.296,0.431,0.293,0.211,0.414,0.535,0.373
GGAAACCTCCT,0.339,-1.26,-0.526,-0.425,-0.573,-1.02,-0.75,-0.436,-0.293
GAATGATCCCC,-0.194,0.816,0.548,0.936,0.697,0.943,0.595,0.665,0.409
CAGGTGTTCCC,0.518,0.0166,0.0698,-0.00537,0.153,-0.0984,-0.0353,0.188,0.359
AAGAGGCCCCT,-0.777,0.359,-0.0334,-0.301,-0.248,0.196,0.191,-0.344,-0.287

Sequence,binding signal (RELARELA (p65 homodimer)) [z-score],binding signal (p50p50 homodimer) [z-score],binding signal (p52p52 homodimer) [z-score],binding signal [1] [z-score],binding signal [2] [z-score],binding signal (RELB subunit;p50 subunit) [z-score],binding signal (RELB subunit;p52 subunit) [z-score],binding signal [3] [z-score],binding signal [4] [z-score]
CAAAGTTTCCT,0.729,-0.548,-0.572,-0.313,-0.494,-0.737,-0.489,-0.0288,-0.21
AGATTCTTCCT,-0.0679,-0.78,-0.546,-0.559,-0.896,-0.929,-0.93,-0.642,-0.588
CGAGTCTTCCC,0.331,-0.565,-0.302,-0.0997,-0.304,-0.386,-0.409,0.0328,-0.153
GGGGTTGTCCC,2.19,0.663,2.99,1.73,2.67,2.02,1.88,1.31,2.32
CAAATTACCCT,0.402,1.05,0.802,0.662,0.929,0.64,0.781,0.509,0.784
CAAAGGGTCCC,-0.377,-0.186,-0.0557,-0.357,-0.288,0.0439,-0.0611,-0.397,-0.359
CAAATTTTCCC,2.86,1.18,1.47,1.48,1.47,1.08,1.27,1.5,1.39
CGAGTCCCCCT,-0.0442,1.47,1.11,1.66,1.39,1.68,2.08,1.47,1.15
GGAATACTCCC,0.714,0.226,-0.025,0.507,0.124,0.0318,-0.125,0.28,0.199
AAAGGCCTCCC,-1.18,-0.959,-0.552,-0.794,-0.782,-0.857,-0.868,-1.17,-0.735
AAGTGGCCCCC,-0.634,0.242,-0.0278,-0.101,0.0039,0.173,0.29,0.101,0.0509
CGAGGCACCCT,-1.09,-1.16,-0.572,-1.04,-0.854,-0.726,-0.72,-0.919,-1.01
CGAAACCCCCT,0.503,1.69,2,2.24,2.14,2.22,2.21,1.52,2.21
GGGTAACCCCT,1.23,0.71,1.97,1.42,1.8,0.672,1.45,0.858,1.95
GAGATTACCCT,0.00649,0.801,0.46,0.604,0.372,0.519,0.477,0.426,0.377
GGATGCGTCCT,0.00389,-1.17,-0.665,-1.04,-0.853,-1.18,-0.816,-1.72,-0.907
AAGAACCCCCT,-0.175,1.5,1.86,2.09,1.57,2.18,2.07,1.44,1.48
GAATTTACCCT,0.959,0.984,0.839,0.86,0.817,0.602,0.504,0.6,0.479
GGAAATCCCCT,3.63,1.5,3.23,3.21,3.34,2.45,3.27,3.04,3.88
